Shiga toxin inh = A qHTS for Small Molecule Inhibitors of Shiga Toxin | Vero cells, Shiga toxin protein synthesis inhibition reporter | inhibition, % at 38.7 µM | 290,000 compounds, 9.2% hits; in the data active means inhibition mostly above about 28%, no sharp cut-off; inactive means mostly below about 43%
Pf growth 48h = Primary qHTS for delayed death inhibitors of the malarial parasite plastid, 48 hour incubation. P. falciparum luciferase growth in erythrocytes, 48 h. Potency, µM (highest dose often 28.7 µM), most hits filed as inhibitors. 310,000 compounds, 5.9% hits
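In quantitative HTS format, infected erythrocytes bearing luciferase-reporter parasites were treated for a single generation at 37 C. Luminescence after adding detection reagent served as the growth measure.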
Pf growth 96h = Primary qHTS for delayed death inhibitors of the malarial parasite plastid, 96 hour incubation; P. falciparum luciferase reporter growth, 96 h; Potency, µM (highest dose often 28.7 µM), usual class: inhibitors; 320,000 compounds, 6.9% hits
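Delayed-death screen, second-generation endpoint: infected erythrocytes, 2% hematocrit, 0.05% parasitemia final; 96 hours at 37 C, 5% CO2; luciferase detection reagent; luminescence decrease equals reduced growth.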
Cycloheximide cs = Cycloheximide Counterscreen for Small Molecule Inhibitors of Shiga Toxin; cell reporter, cycloheximide protein synthesis inhibition counterscreen; 300,000 compounds, 12% hits; max response, %; AID 2314, 2010; in the data active means max response mostly above about 13%, no sharp cut-off; inactive means mostly below about 14%; further: read at 38.3 µM for the half of the compounds with a filed dose
Of the large screens only hits and unclear results are named; the others gave an inactive call. Most compounds without a hit are left out; they make up all but 21% or so of the library. Unless noted, the call rests on the fitted dose curve; in most records, active means well fitted inhibition curve with a large enough effect; inconclusive means small, poorly fitted or top-dose-only effect, or another doubt; inactive means no such curve, though single readings can be large or run the other way.

CCCC(=O)c1c[nH]c(C(=O)N2CCOCC2)c1	none
COc1cc(/C=C2/C(=N)N3C=CSC3=NC2=O)ccc1OCCCOc1c(C)cccc1C	none
COc1cc(NS(=O)(=O)c2ccc(C)cc2)c2ncccc2c1	Pf growth 48h 2.33µM
O=C1NC(=O)/C(=C/c2ccco2)N1	none (no result: Shiga toxin inh, Cycloheximide cs)
Cc1nc2ccccc2n1C(=O)N(C)C	Pf growth 48h inconclusive
CCOC(=O)c1[nH]cnc1C(=O)NC1CCN(C(=O)OC(C)(C)C)CC1	Pf growth 96h inconclusive (no result: Shiga toxin inh, Cycloheximide cs)
COc1ccc(C2C(C#N)=C(N)N(c3sc4c(c3C#N)CCCC4)C3=C2C(=O)CC(C)(C)C3)cc1OC (stereo not drawn)	Pf growth 96h 5.2µM (no result: Pf growth 48h)
COc1ccc(CNC2CCSc3ccccc32)cc1OC (stereo not drawn)	none
COc1cc(/C=C/C(=O)OCC(=O)N(C)C2CCS(=O)(=O)C2)ccc1OC(F)F (stereo not drawn)	Pf growth 48h inconclusive, Pf growth 96h inconclusive
Nn1cnc2cc3ccccc3cc2c1=O	none
Cc1ccc(C)c(Cn2c3ccccc3c3cnn(CC(=O)NCc4ccccn4)c(=O)c32)c1	Pf growth 48h inconclusive, Pf growth 96h 12µM
C=CCOC(=O)C(=O)/C=C/c1ccc2c(c1)Cc1ccccc1-2	Cycloheximide cs 14.1
CCCOc1ccc(-c2c(=O)n(OCC(=O)OCC)c3ccccc3[n+]2[O-])cc1	Shiga toxin inh 59, Cycloheximide cs 39
COc1ccc(-c2cc(-c3c(O)c(OC)c4occc4c3OC)[nH]n2)cc1OC	Pf growth 48h inconclusive, Cycloheximide cs 23
Cc1nc(NC(=O)CN2CCN(c3cccc(Cl)c3)CC2)sc1C(=O)N(C)C	Pf growth 96h inconclusive
COc1cccc(CNC(=O)CCC2CCCN(C(=O)c3cc(C4CC4)[nH]n3)C2)c1 (stereo not drawn)	Shiga toxin inh 34.3, Cycloheximide cs 17.1
COc1ccc(Cn2nnnc2CN(Cc2cc3cccc(C)c3[nH]c2=O)C2CCCC2)cc1	Pf growth 48h 10µM
CC(C)CCCC(C)NC(=O)c1cc(S(=O)(=O)N2CCCCC2)ccc1N1CCOCC1 (stereo not drawn)	Pf growth 48h inconclusive, Pf growth 96h 9.3µM (no result: Shiga toxin inh, Cycloheximide cs)
Cc1cc(S(=O)(=O)N2CCCOC2CNC(=O)C(=O)NCCCN2CCOCC2)ccc1F (stereo not drawn)	none
c1ccc(-c2n[nH]c(-c3ccccn3)n2)nc1	Shiga toxin inh 62.2, Cycloheximide cs 33.3
O=C1CC(c2cccs2)Sc2nc3ccccc3n21 (stereo not drawn)	Shiga toxin inh 106, Cycloheximide cs 45 (no result: Pf growth 96h)
COCc1nc2ccccc2n1Cc1c(F)cccc1Cl	Pf growth 48h inconclusive, Pf growth 96h inconclusive
CC(C)N1CN=C(Nc2nc3ccccc3o2)NC1	Shiga toxin inh 37, Pf growth 96h inconclusive, Cycloheximide cs 37
Cc1nc2ccc(NC(=O)c3ccc([N+](=O)[O-])cc3[N+](=O)[O-])cc2s1	Pf growth 48h inconclusive, Pf growth 96h inconclusive
COc1ccc(-c2cc(-c3c(O)c(OC)c4occc4c3OC)[nH]n2)cc1	Shiga toxin inh 79, Cycloheximide cs 21 (no result: Pf growth 48h, Pf growth 96h)
O=C(CN1C(=O)NC2(CCCCC2)C1=O)N1CCN(c2ncccn2)CC1	none (no result: Shiga toxin inh, Cycloheximide cs)
CCN(CC)C(=O)C1CCCN(c2ccc([N+](=O)[O-])cc2/C=N/NC(=O)c2ccc([N+](=O)[O-])cc2)C1 (stereo not drawn)	Pf growth 48h inconclusive, Pf growth 96h inconclusive
COc1ccccc1NC(CC(=O)c1ccccc1)C(=O)OCC(=O)c1ccc(F)cc1 (stereo not drawn)	Shiga toxin inh 60, Cycloheximide cs 49
Cc1nc(NC(=O)c2ccccc2)sc1-c1csc(N)n1	Shiga toxin inh 48, Pf growth 48h 1.9µM, Cycloheximide cs 29
O=c1[nH]cnc(O)c1C(c1cccc([N+](=O)[O-])c1)c1c(O)nc[nH]c1=O	none
CSc1ccccc1NC(=O)c1ccc(Cl)s1	Cycloheximide cs 30 (no result: Pf growth 96h)
O=C(O)c1ccc(N/N=C/c2ccc(-c3ccc(Cl)cc3Cl)o2)cc1	Shiga toxin inh 111, Cycloheximide cs 39
CN1CCN(c2nc(-c3ccc(C(C)(C)C)cc3)nc3ccccc23)CC1	Shiga toxin inh 58.5, Cycloheximide cs 57.3
COC(=O)CSc1nc2ccc(NC(=O)CSc3nnnn3Cc3ccccc3)cc2s1	Pf growth 96h inconclusive
CC(=O)CSc1cc(-c2ccccc2)nc2ncnn12	none
O=C(COC(=O)c1ccc2[nH]c3c(c2c1)CCCC3)Nc1ccccc1	Shiga toxin inh 42, Cycloheximide cs 16
COC(=O)c1ccccc1NC(=O)CSc1nc(N)cc(N)n1	Pf growth 96h inconclusive (no result: Pf growth 48h)
Cc1cc2cc(C)c(NCCNC(=O)c3cccs3)nc2cc1C	Pf growth 48h inconclusive, Pf growth 96h inconclusive
Cc1cc2c(=O)n(C)c(SCC(=O)Nc3ccccc3C)nc2s1	Pf growth 48h inconclusive, Pf growth 96h 9.3µM (no result: Shiga toxin inh, Cycloheximide cs)
Cc1cccc(OCCC(=O)NNC(=O)c2ccoc2C)c1	none (no result: Shiga toxin inh, Cycloheximide cs)
O=c1c2nc(Br)n([C@@H]3O[C@@H]4CO[P@@](O)(=S)O[C@H]4[C@H]3O)c2nc2[nH]c(-c3ccccc3)cn12	none (no result: Pf growth 48h, Pf growth 96h)
CC(C)[C@H](NC(=O)C1CC(=O)N(c2ccc3c(c2)OCO3)C1)C(=O)NC1CCCC1 (stereo partly drawn)	none
CC(=O)Nc1nc(-c2cccc3ccccc23)cs1	Cycloheximide cs 15
CCN1CCN(c2nc(-c3ccccc3)nc3ccccc23)CC1	Pf growth 48h inconclusive, Pf growth 96h inconclusive
N/C(=N\OC(=O)CCC1CCCC1)c1cccc([N+](=O)[O-])c1	Cycloheximide cs 18.3
Cc1cccc(C)c1NC(=O)CCCn1nc(C)c2c(C)n(-c3ccccc3)nc2c1=O	Pf growth 96h 12µM
Cc1c(C(=O)Nc2ccc(Br)cc2)cnn1C	Shiga toxin inh 130, Cycloheximide cs 78
CC1CCCCN1C(=O)CSc1nc2cc3c(cc2c(=O)n1Cc1ccc2c(c1)OCO2)OCO3 (stereo not drawn)	Pf growth 48h inconclusive, Pf growth 96h 4.1µM
O=C(NCc1ccccc1)[C@@H]1C[C@H]1[C@@H](NP(=O)(c1ccccc1)c1ccccc1)c1ccccc1	Pf growth 48h inconclusive, Pf growth 96h 15µM
c1ccc(-c2ccccn2)nc1	none
Cc1cc(C)nc(NC(=O)C(c2ccccc2)c2ccccc2)n1	none
N#Cc1ccc(CN2CCN(CC(=O)NCCc3ccc(Cl)cc3Cl)CC2)cc1	none
COc1ccc(-c2csc(N(CC3CCCO3)C(=O)c3ccccc3)n2)cc1 (stereo not drawn)	Pf growth 48h inconclusive
CSc1nc2n(n1)C(C)C1=C(CCCC1=O)N2 (stereo not drawn)	Pf growth 96h 2.9µM
COc1ccc(NC(=O)CNC(=O)C2CCCCC2)cc1	Cycloheximide cs 22
CCOC(=O)/C(=N\Nc1ccc(C(C)=O)cc1)c1csc(Nc2ccccc2)n1	none
COc1ccc(C(=S)N2CCOCC2)cc1OS(=O)(=O)c1ccccc1[N+](=O)[O-]	Pf growth 96h inconclusive, Cycloheximide cs 28.0
COc1ccc(-c2csc(-c3cccnc3)n2)cc1C	Shiga toxin inh 90, Pf growth 96h inconclusive
O=C1CC(Sc2nnnn2-c2ccccc2)C(=O)N1c1cccc(Cl)c1 (stereo not drawn)	Pf growth 96h inconclusive, Cycloheximide cs 20
C[C@H](N)C(=O)N[C@@H](CO)C(=O)N[C@H](C(=O)N[C@H](C(=O)N[C@H](C(=O)N[C@@H](CC(N)=O)C(=O)N[C@@H](Cc1ccc(O)cc1)C(=O)N[C@H](C(=O)O)[C@@H](C)O)[C@@H](C)O)[C@@H](C)O)[C@@H](C)O	none (no result: Pf growth 48h, Pf growth 96h)
O=C(NCCCn1ccnc1)c1cc(C2CC2)on1	Pf growth 96h 10µM
